Pf growth 48h: inhibits P. falciparum growth in the first generation, 48 h. hit rate 5.9% among 310,000. P. falciparum luciferase growth in erythrocytes, 48 h. Potency, µM (titrated, usually from 28.7 µM), inactives show at the highest dose activity change, negative = inhibition, usual class: inhibitors
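Luminescence readout; reporter = integrated firefly luciferase in P. falciparum. RBC culture at 2% hematocrit, 0.1% parasitemia final, 37 C/5% CO2; decreased signal taken as growth inhibition.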
Vaccinia mCherry: vaccinia inhibition (mCherry reporter) | Vaccinia virus mCherry reporter infection, fluorescence | Potency, µM (doses to about 36.5 µM), for inactives: at the top dose activity change, negative = inhibition, actives largely listed as inhibitors | hit rate 0.63% among 310,000 | AID 720579; calls by dose curve; tested in A549 cells; also: nearly all actives have a fitted effect of over 35% in size
AMA1 RON2 block: AMA1-RON2 (P. falciparum) interaction inhibition; hit rate 0.2% among 360,000; AID 720542; Potency, µM (top dose mostly 58.2 µM), without a hit: at the top dose activity change, negative = inhibition, actives largely listed as inhibitors; AlphaScreen AMA1-biotinylated RON2 peptide binding;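 also: 0% = vehicle wells and -100% = peptide control; nearly all actives have a fitted effect of over 45% in size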
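AMA1 (3D7) with his tag at 25 nM final met compounds first, then biotinylated RON2 peptide at 25 nM; detection used donor plus acceptor beads, 10 µg/mL apiece, read by AlphaScreen after 30 min at room temperature.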
VACV Venus inh: vaccinia inhibition (Venus reporter); Vaccinia virus Venus reporter expression, fluorescence; Potency, µM (series often up to 36.5 µM), for inactives: at the highest dose activity change, negative = inhibition, usual class: inhibitors; hit rate 0.46% among 330,000; calls by dose curve; tested in A549 cells; also: nearly all actives have a fitted effect of over 30% in size
Pf growth 96h: inhibits malaria parasite growth, 96 h. Potency, µM (doses to about 28.7 µM), inactives show at the highest dose activity change, negative = inhibition, hits mostly inhibitors. hit rate 6.9% among 320,000. AID 504834. P. falciparum luciferase reporter growth, 96 h
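Infected RBCs, 2% Hct / 0.05% parasitemia final; luciferase-reporter P. falciparum; cpd 96 h, 37 C, 5% CO2; luciferase detection reagent; luminescence.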
Numbers without * were called inactive; i = inactive; ? = inconclusive; · = no result shown; [ ] = remark or other dose. Shown are actives, neighbours in structure and some others; about 8.7% of the full set was active somewhere. Unless noted, calls follow the shape of the dose curve; as a rule, active = well fitted curve in the direction sought with a large enough effect; inconclusive = small, poorly fitted or top-dose-only effect, or another doubt; inactive = no such curve, though single readings can be large; an effect the other way counts as inactive or inconclusive. Unless noted, % is scaled to controls: 0 for no effect and ±100 for the full control effect; potency is read from the fitted curve at half-maximal effect.

SMILES	Pf growth 48h	Vaccinia mCherry	AMA1 RON2 block	VACV Venus inh	Pf growth 96h
COc1cc(O)c(C(CC(=O)N2CCCC2)c2cc(OC)c(OC)c(OC)c2)c(OC)c1 (stereo not given)	?	-3.3%	-5.1%	3.4%	0.0%
O=C(Cn1c(=O)n(Cc2ccco2)c(=O)c2oc3ccccc3c21)Nc1ccc(F)cc1F	·	-4.9%	·	-9.3%	·
CC(=O)NC1C(OC2OC(CC(O)C3OC([N+]4=CCC(=O)NC4=O)C(O)C3O)C(O)C(O)C2NC(=O)/C=C/CCCCCCCCC(C)C)OC(CO)C(O)C1O (stereo not given)	·	-6.3%[20.9 µM]	·	-12.3%[20.9 µM]	·
O=C(Nc1ccc(-c2nc3ccccc3o2)cc1)c1ccc(N2CCOCC2)c([N+](=O)[O-])c1	-3.5%	-2.7%	10.1%	-6.6%	?
CC(C)c1ccc(C2C3=C(CC(C)(C)CC3=O)NC3=C2C(=O)c2ccccc23)cc1 (stereo not given)	9.28µM*	?	?	?	6.57µM*
COc1ccc(CN2CCN(C(=O)c3ccco3)CC2)cc1OCc1ccccc1	?	·	?	-13.6%	0.0928µM*
CC(C)Cn1c(=O)c2sccc2n2c(CCCC(=O)NCC(C)c3ccccc3)nnc12 (stereo not given)	·	-14.4%	·	-11.4%	·
CCOc1cccc(C(=O)N(Cc2ccc(F)cc2)Cc2ccco2)c1	·	-9.4%	·	-13.3%	·
CCOc1ccc(-n2c(Cc3cc(=O)[nH]c(=O)[nH]3)nnc2SCC(=O)NC2CCCC2)cc1	·	·	10.5%	·	10.4µM*
COc1ccc(CN2CCC3(CC2)c2ccccc2[C@@H](NC(=O)c2ccccc2)[C@@H]3O)cc1O	·	i	·	-9.6%	·
CCn1c2ccccc2c2cc(CN3CCN(Cc4ccc(OC)c(OC)c4)CC3)ccc21	·	-11.2%	·	?	·
O=C(CNC(=O)c1cccs1)OCc1ccc(Cl)cc1	30.1%	-16.8%	-0.4%	1.3%	1.7%
CCOC(=O)N/N=C\c1ccc(OC/C=C/c2ccccc2)c(OC)c1	1.85µM*	-17.5%	36.5%	-10.0%	50.3%
Fc1cccc(-c2nnn3c2nc(NC2CCCCC2)c2ccccc23)c1	·	-11.3%	·	-7.7%	·
Cc1cc2ccccc2n1CCNC(=O)c1cc(C(F)(F)F)cc(C(F)(F)F)c1	·	-14.6%	·	-19.0%	·
O=C(COc1ccc([N+](=O)[O-])cc1)Nc1nc(-c2ccccn2)cs1	9.28µM*	5.62µM*	30.6%	?	6.57µM*
Cc1ccc(OCC(=O)Nc2ccc(OCc3cc(=O)n4ccsc4n3)cc2)cc1	·	-6.1%	·	2.5%	·
Cc1cc(C)nc(SCc2nnc(SCC(=O)N3CCOCC3)o2)n1	28.8%	·	14.0%	·	7.38µM*
CCOc1cc(OCC)c(C(=O)CCC(=O)O)cc1OCC	?	·	·	·	2.39µM*
O=C(O)c1cc[c]([Hg][Cl])cc1	5.86µM*	i	-3.0%	-6.6%	5.22µM*
Cc1cc(C)cc(NC2=C(N)C(=O)c3ccccc3C2=O)c1	?	·	?	·	-7.2%
CCN(CC)CCN(Cc1cc2cc3c(cc2[nH]c1=O)OCO3)C(=S)NCC(C)C	?	·	-2.2%	·	3.7µM*
Cc1ccc2c(=O)c(C(=O)c3ccc(F)cc3)cn(CC(=O)NCCc3ccccc3)c2n1	·	-14.8%	·	5.8%	·
Cc1noc(NC(=O)c2ccc(Cl)cc2)c1Cl	-26.8%	-22.4%	-9.9%	-17.4%	-13.2%
Cc1ccccc1Nc1c(-c2ccc(O)cc2)nc2c(C)cccn12	·	-22.5%	·	-24.0%	·
SMILES	Pf growth 48h	Vaccinia mCherry	AMA1 RON2 block	VACV Venus inh	Pf growth 96h
COc1ccc(S(=O)(=O)N2CCC(N3CCN(Cc4ccc(F)cc4)C(=O)C3=O)CC2)cc1	·	-2.8%	·	-7.0%	·
Cc1ccc(CNC(=O)c2ccc3c(c2)nc2n3CCCC2)cc1	·	-7.6%[7.34 µM]	·	-3.6%[7.34 µM]	·
Cc1ccc(C)c(NC(=S)N(Cc2ccco2)C(C)c2cccs2)c1 (stereo not given)	?	i	-9.8%	-2.6%	-24.3%
OCCN1CCN(CC(O)COCCOc2ccc(Br)cc2)CC1 (stereo not given)	18.1%	-13.2%	-6.5%	2.1%	-1.2%
CCOC(=O)N/N=C/c1c(C)nn(-c2ccccc2Cl)c1Cl	?	-9.3%	11.2%	-6.7%	10.4µM*
CCCC(=O)N(Cc1cc2cccc(C)c2[nH]c1=O)c1ccccc1OC	11.7µM*	-5.0%	-0.1%	-10.8%	-13.3%
Nc1nc(N)c2cc(Sc3cccc(C(F)(F)F)c3)ccc2n1	·	7.08µM*	-10.0%	5.01µM*	·
Cc1ccccc1CN1CCC(n2nccc2NC(=O)CCOc2ccccc2)CC1	?	·	-10.4%	·	4.15µM*
O=C1[C@H]2CCCC[C@H]2C(=O)N1CCCCN1CCN(c2nsc3ccccc23)CC1	?	?	-11.3%	-18.6%	12µM*
COc1cc(SC#N)ccc1N=Cc1c(C)[nH]n(-c2ccc(C)cc2C)c1=O	?	·	-12.9%	-12.7%	?
O=C(Cc1c(F)cccc1Cl)Nc1cc(S(=O)(=O)N2CCCCC2)ccc1N1CCOCC1	11.7µM*	-5.6%	-20.8%	-15.2%	?
Oc1ccccc1C(Nc1nccs1)c1ccc2cccnc2c1O (stereo not given)	1.85µM*	8.91µM*	-20.6%	?	2.62µM*
S=C1NC2(CCCC2)N=C1c1ccccc1	7.1%	·	16.5%	·	0.4%
Cc1cc(C)cc(OC(C)C(=O)Nc2ccc3c(c2)n(C)c(=O)n3C)c1 (stereo not given)	-5.5%	·	0.0%	·	0.928µM*
CCCCNc1c(-c2ccc(OC)c(Sc3ccc(OC)cc3)c2)nc2ccccn12	?	?	-5.7%	?	?
COc1nc(OC)nc(N2CCC(NC(=O)C(Cc3ccc(C(C)C)cc3)NC(C)=O)CC2)n1 (stereo not given)	10.4µM*	-14.5%	-13.1%	-7.9%	10.7%
O=C(NC1CCN(C(=O)Nc2cccc(F)c2)CC1)C1CCCCC1	-4.4%	·	-7.7%	·	11.7µM*
COc1ccccc1CN(Cc1nc2ccccc2c(=O)[nH]1)C(=O)Nc1cccc(C)c1	·	i	8.8%	-1.4%	9.28µM*
CCC1Nc2ncnc(N3CCc4ccccc4C3)c2N(Cc2ccc(Cl)cc2)C1=O (stereo not given)	·	-22.6%	4.2%	?	·
CC(C)(C)SCCNC(=O)c1ccc(Cl)c(S(=O)(=O)N2CCOCC2)c1	·	i	41.9%	-12.7%	·
CC(C)c1ccc(S(=O)(=O)Nc2cc3c(cc2NCc2ccccc2)n(C)c(=O)n3C)cc1	·	-4.4%	·	-13.4%	·

Bioassay records: PubChem, National Center for Advancing Translational Sciences (NCATS)
